{"source": "ChEMBL document CHEMBL4513149", "about": "“CO-ADD screening of MMV (CH) - MMV compounds” (2021)", "key": {"Staphylococcus aureus": {"tested_on": "Staphylococcus aureus", "conditions": "Concentration 20 uM; ASSAY_TEST Inhibition of Bacterial Growth; detection method Absorption (OD600); MEDIA CAMHB; plate type 384well; NBS; CORNING #3640; time 18 hr"}, "Escherichia coli": {"tested_on": "Escherichia coli", "conditions": "Concentration 20 uM; ASSAY_TEST Inhibition of Bacterial Growth; detection method Absorption (OD600); MEDIA CAMHB; plate type 384well; NBS; CORNING #3640; time 18 hr"}}, "note": "Results with a measured potency or affinity are listed apart."}
{"smiles": "Nc1nccc2ccc(-c3ccc4nccn4c3)cc12", "values": [{"measurement": "Inhibition", "setting": "Staphylococcus aureus", "value": 24.43, "unit": "%"}, {"measurement": "Inhibition", "setting": "Escherichia coli", "value": 1.05, "unit": "%"}]}
{"smiles": "O=C(CCC1CCCCC1)Nc1cccc(-c2nnc(-c3ccco3)o2)c1", "values": [{"measurement": "Inhibition", "setting": "Staphylococcus aureus", "value": 8.68, "unit": "%"}, {"measurement": "Inhibition", "setting": "Escherichia coli", "value": 8.91, "unit": "%"}]}
{"smiles": "Nc1ncc(-c2cn[nH]c2)cc1-c1nc2cc(Cl)cnc2[nH]1", "values": [{"measurement": "Inhibition", "setting": "Staphylococcus aureus", "value": -0.61, "unit": "%"}, {"measurement": "Inhibition", "setting": "Escherichia coli", "value": 5.12, "unit": "%"}]}
{"smiles": "COc1ccc(CCN2CCC(NCc3cccc(N(C)C)c3)CC2)cc1", "values": [{"measurement": "Inhibition", "setting": "Staphylococcus aureus", "value": 16.93, "unit": "%"}, {"measurement": "Inhibition", "setting": "Escherichia coli", "value": 1.75, "unit": "%"}]}
{"smiles": "CCCn1nnc(NC(=O)COc2ccc(C3CCCCC3)cc2)n1", "values": [{"measurement": "Inhibition", "setting": "Staphylococcus aureus", "value": 2.73, "unit": "%"}, {"measurement": "Inhibition", "setting": "Escherichia coli", "value": -2.31, "unit": "%"}]}
{"smiles": "c1ccc2c(c1)CN(CC1CC1)CC1(CCN(Cc3c[nH]c4cnccc34)CC1)O2", "values": [{"measurement": "Inhibition", "setting": "Staphylococcus aureus", "value": 14.8, "unit": "%"}, {"measurement": "Inhibition", "setting": "Escherichia coli", "value": 1.67, "unit": "%"}]}
{"smiles": "O=C(C(Cc1c[nH]c2ccccc12)NS(=O)(=O)c1ccc(Cl)cc1)N1CCCCC1", "note": "(stereo not given)", "values": [{"measurement": "Inhibition", "setting": "Staphylococcus aureus", "value": 2.32, "unit": "%"}, {"measurement": "Inhibition", "setting": "Escherichia coli", "value": 4.17, "unit": "%"}]}
{"smiles": "CCCn1c(CNc2ccccc2O)nc2ccccc21", "values": [{"measurement": "Inhibition", "setting": "Staphylococcus aureus", "value": 17.07, "unit": "%"}, {"measurement": "Inhibition", "setting": "Escherichia coli", "value": 4.85, "unit": "%"}]}
{"smiles": "COc1ccc(Cl)cc1NC(=O)CN(C)C(=O)c1cnn(-c2ccccc2)n1", "values": [{"measurement": "Inhibition", "setting": "Staphylococcus aureus", "value": 8.96, "unit": "%"}, {"measurement": "Inhibition", "setting": "Escherichia coli", "value": -2.51, "unit": "%"}]}
{"smiles": "CC(C)/N=c1\\cc2n(-c3ccc(Cl)cc3)c3ccccc3nc-2cc1Nc1ccc(Cl)cc1", "note": "[CLOFAZIMINE]", "values": [{"measurement": "Inhibition", "setting": "Staphylococcus aureus", "value": 59.44, "unit": "%"}, {"measurement": "Inhibition", "setting": "Escherichia coli", "value": 9.66, "unit": "%"}]}
{"smiles": "CC1CC1C(=O)NC1CCN(CC2(c3ccccc3)CCCCC2)CC1", "note": "(stereo not given)", "values": [{"measurement": "Inhibition", "setting": "Staphylococcus aureus", "value": 14.54, "unit": "%"}, {"measurement": "Inhibition", "setting": "Escherichia coli", "value": 6.55, "unit": "%"}]}
{"smiles": "CS(=O)(=O)c1ccccc1C(=O)N(Cc1ccccc1)c1ccccc1", "values": [{"measurement": "Inhibition", "setting": "Staphylococcus aureus", "value": 14.37, "unit": "%"}, {"measurement": "Inhibition", "setting": "Escherichia coli", "value": 5.13, "unit": "%"}]}
{"smiles": "Cl.NCCCC(N)(C(=O)O)C(F)F.O", "note": "(stereo not given) [EFLORNITHINE HYDROCHLORIDE]", "values": [{"measurement": "Inhibition", "setting": "Staphylococcus aureus", "value": 10.2, "unit": "%"}, {"measurement": "Inhibition", "setting": "Escherichia coli", "value": -2.06, "unit": "%"}]}
{"smiles": "O=C1COCc2ccc(Br)cc2N1Cc1ccc(C(F)(F)F)cc1", "values": [{"measurement": "Inhibition", "setting": "Staphylococcus aureus", "value": 12.84, "unit": "%"}, {"measurement": "Inhibition", "setting": "Escherichia coli", "value": 10.17, "unit": "%"}]}
{"smiles": "c1ccc(-c2cc(N3CCCCC3)c3ccccc3n2)nc1", "values": [{"measurement": "Inhibition", "setting": "Staphylococcus aureus", "value": 9.48, "unit": "%"}, {"measurement": "Inhibition", "setting": "Escherichia coli", "value": 7.94, "unit": "%"}]}
{"smiles": "CN1CCN(S(=O)(=O)c2ccc(-c3ccc4c(Nc5ccc6nn[nH]c6c5)ccnc4c3)cc2)CC1", "values": [{"measurement": "Inhibition", "setting": "Staphylococcus aureus", "value": 10.46, "unit": "%"}, {"measurement": "Inhibition", "setting": "Escherichia coli", "value": -0.24, "unit": "%"}]}
{"smiles": "C[C@H](C(N)=O)N1CCCC[C@@H]1c1ccc(OCc2cccc(F)c2)cc1", "values": [{"measurement": "Inhibition", "setting": "Staphylococcus aureus", "value": 12.73, "unit": "%"}, {"measurement": "Inhibition", "setting": "Escherichia coli", "value": 2.14, "unit": "%"}]}
{"smiles": "Cc1noc(C)c1COc1cccc(C(=O)N=c2[nH]cccc2C)c1", "values": [{"measurement": "Inhibition", "setting": "Staphylococcus aureus", "value": 21.93, "unit": "%"}, {"measurement": "Inhibition", "setting": "Escherichia coli", "value": 6.93, "unit": "%"}]}
{"smiles": "CNC(=O)CNc1nc(-c2ccccn2)nc2scc(-c3ccccc3)c12", "values": [{"measurement": "Inhibition", "setting": "Staphylococcus aureus", "value": 11.27, "unit": "%"}, {"measurement": "Inhibition", "setting": "Escherichia coli", "value": 6.67, "unit": "%"}]}
{"smiles": "O=C(Nc1nc(-c2ccccn2)cs1)c1cncn1-c1ccccc1", "values": [{"measurement": "Inhibition", "setting": "Staphylococcus aureus", "value": 8.38, "unit": "%"}, {"measurement": "Inhibition", "setting": "Escherichia coli", "value": 5.73, "unit": "%"}]}
{"smiles": "CN1CCN(c2nccc3[nH]c(-c4cccc(F)c4)cc23)CC1", "values": [{"measurement": "Inhibition", "setting": "Staphylococcus aureus", "value": 12.79, "unit": "%"}, {"measurement": "Inhibition", "setting": "Escherichia coli", "value": 3.68, "unit": "%"}]}
{"smiles": "CN(C(=O)c1cc2c(-c3cncnc3)cccc2[nH]1)c1ccccc1", "values": [{"measurement": "Inhibition", "setting": "Staphylococcus aureus", "value": 12.46, "unit": "%"}, {"measurement": "Inhibition", "setting": "Escherichia coli", "value": 10.65, "unit": "%"}]}
{"smiles": "COc1cccc(NC(=O)c2c(NC(=O)c3cccnc3)sc3c2CCC3)c1", "values": [{"measurement": "Inhibition", "setting": "Staphylococcus aureus", "value": 17.01, "unit": "%"}, {"measurement": "Inhibition", "setting": "Escherichia coli", "value": 4.69, "unit": "%"}]}
{"smiles": "CCOC(=O)c1noc(N)c1-c1ccccc1", "values": [{"measurement": "Inhibition", "setting": "Staphylococcus aureus", "value": 31.41, "unit": "%"}, {"measurement": "Inhibition", "setting": "Escherichia coli", "value": 11.39, "unit": "%"}]}
{"smiles": "NCC(=O)N1CCn2c(nc(-c3ccccc3)c2Nc2ccc3c(c2)OCO3)C1", "values": [{"measurement": "Inhibition", "setting": "Staphylococcus aureus", "value": 11.35, "unit": "%"}, {"measurement": "Inhibition", "setting": "Escherichia coli", "value": -1.15, "unit": "%"}]}
{"smiles": "Cc1cc(Nc2ccc(C(F)(F)F)cc2)n2ccnc2n1", "values": [{"measurement": "Inhibition", "setting": "Staphylococcus aureus", "value": 20.89, "unit": "%"}, {"measurement": "Inhibition", "setting": "Escherichia coli", "value": 9.89, "unit": "%"}]}
{"smiles": "CC(C)(C(=O)Nc1ccc(F)cc1)n1cc(-c2ccccc2F)cn1", "values": [{"measurement": "Inhibition", "setting": "Staphylococcus aureus", "value": 21.36, "unit": "%"}, {"measurement": "Inhibition", "setting": "Escherichia coli", "value": 9.99, "unit": "%"}]}
{"smiles": "COc1ccc(OC(C)C(=O)Nc2ccc(Cl)cc2C)cc1", "note": "(stereo not given)", "values": [{"measurement": "Inhibition", "setting": "Staphylococcus aureus", "value": 11.95, "unit": "%"}, {"measurement": "Inhibition", "setting": "Escherichia coli", "value": 5.14, "unit": "%"}]}
{"smiles": "O=C1N(Cc2cc3ccccc3s2)CC2CN(Cc3ccccc3)CCN12", "note": "(stereo not given)", "values": [{"measurement": "Inhibition", "setting": "Staphylococcus aureus", "value": 3.35, "unit": "%"}, {"measurement": "Inhibition", "setting": "Escherichia coli", "value": -5.97, "unit": "%"}]}
{"smiles": "O=C(NCCN1CCCC1)c1cc(NCCN2CCOCC2)nc2ccc(Cl)cc12", "values": [{"measurement": "Inhibition", "setting": "Staphylococcus aureus", "value": 22.71, "unit": "%"}, {"measurement": "Inhibition", "setting": "Escherichia coli", "value": 6.99, "unit": "%"}]}
{"smiles": "CCOc1ccc(-c2nc(CNCCc3ccc(F)cc3)cs2)cc1", "values": [{"measurement": "Inhibition", "setting": "Staphylococcus aureus", "value": 30.74, "unit": "%"}, {"measurement": "Inhibition", "setting": "Escherichia coli", "value": 7.75, "unit": "%"}]}
{"smiles": "CCN(CC)CCCCCCNc1cc(OC)cc2c(C)ccnc12.Cc1ccc(S(=O)(=O)O)cc1", "values": [{"measurement": "Inhibition", "setting": "Staphylococcus aureus", "value": 18.42, "unit": "%"}, {"measurement": "Inhibition", "setting": "Escherichia coli", "value": 7.48, "unit": "%"}]}
{"smiles": "Cc1cc(OCC(=O)Nc2ccc(C(C)C)cc2)n(C)c(=O)c1C#N", "values": [{"measurement": "Inhibition", "setting": "Staphylococcus aureus", "value": 7.07, "unit": "%"}, {"measurement": "Inhibition", "setting": "Escherichia coli", "value": 14.16, "unit": "%"}]}
{"smiles": "O=[N+]([O-])c1cn2c(n1)OC[C@@H](OCc1ccc(OC(F)(F)F)cc1)C2", "note": "[PRETOMANID]", "values": [{"measurement": "Inhibition", "setting": "Staphylococcus aureus", "value": 14.36, "unit": "%"}, {"measurement": "Inhibition", "setting": "Escherichia coli", "value": 4.79, "unit": "%"}]}
{"smiles": "CC(C)(C)n1nc(Cc2cccc3ccccc23)c2c(N)ncnc21", "values": [{"measurement": "Inhibition", "setting": "Staphylococcus aureus", "value": 2.05, "unit": "%"}, {"measurement": "Inhibition", "setting": "Escherichia coli", "value": -5.14, "unit": "%"}]}
